Measured values from PubChem BioAssay.
Active and inactive are the calls of the source.

Columns and labels:
[1] = target: Albumin (Bos taurus) (UniProt P02769); test: compounds binding labelled BSA control protein – biochemical, small-molecule microarray, Alexa647 label, 635/667 nm fluorescence, artefact control for SMM control protein annotation, profiling panel (AID 1118); settings: BSA-A647 binding, fluorescence 635 nm, higher = more signal;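 note: score merges 667 nm emission intensity and signal-to-noise per printed compound spot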
Sequence of Albumin (Bos taurus) (P02769 whole entry, looked up): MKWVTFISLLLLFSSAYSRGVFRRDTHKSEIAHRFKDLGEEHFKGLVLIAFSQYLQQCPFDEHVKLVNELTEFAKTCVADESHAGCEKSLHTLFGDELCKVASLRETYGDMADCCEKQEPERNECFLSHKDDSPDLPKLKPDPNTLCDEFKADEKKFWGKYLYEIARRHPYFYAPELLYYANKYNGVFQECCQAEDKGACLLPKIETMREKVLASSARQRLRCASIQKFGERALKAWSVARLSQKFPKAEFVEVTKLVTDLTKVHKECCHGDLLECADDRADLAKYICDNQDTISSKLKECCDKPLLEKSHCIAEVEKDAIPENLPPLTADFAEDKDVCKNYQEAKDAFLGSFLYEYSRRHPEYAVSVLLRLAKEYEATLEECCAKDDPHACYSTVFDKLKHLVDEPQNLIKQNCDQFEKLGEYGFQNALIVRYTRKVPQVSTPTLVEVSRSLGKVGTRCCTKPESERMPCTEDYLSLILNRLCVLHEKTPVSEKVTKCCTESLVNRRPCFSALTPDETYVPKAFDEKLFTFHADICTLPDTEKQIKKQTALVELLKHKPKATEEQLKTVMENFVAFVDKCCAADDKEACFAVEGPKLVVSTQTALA

[2] = probe aXIP binding to arrayed compounds – biochemical, NeuroSMM set, 635/667 nm fluorescence, primary screen (AID 1119); settings: small-molecule microarray, higher = more signal, called active from +8 up or from −8 down;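 note: probe is the protein aXip251-270 applied at 1 µg/mL to compound-printed slides; binding of probe to printed compounds measured as 667 nm fluorescence plus signal to noise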
[3] = probe aNOTCH3 binding on compound microarray – biochemical, small-molecule microarray, 635/667 nm fluorescence, primary screen (AID 1120); settings: higher = more signal;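 note: probe is a biotin-tagged antibody raised against NOTCH3 rather than NOTCH3 protein; score merges spot fluorescence near 667 nm with spot signal to noise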
[4] = probe aNOTCH2 binding on compound microarray – biochemical, small-molecule microarray, 635/667 nm fluorescence, primary screen (AID 1121); settings: higher = more signal;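 note: score merges feature fluorescence read at 667 nm with its signal to noise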
[5] = target: Carbonic anhydrase 2 (Homo sapiens) (UniProt P00918); test: compounds binding carbonic anhydrase 2 – biochemical, small-molecule microarray, Alexa647-labelled CAII, profiling panel (AID 1122); settings: CAII-A647 binding fluorescence, higher = more signal
[6] = COS7 lysate on small-molecule microarray, probe aHis, 635 nm (AID 1123); settings: COS7 cell lysate, fluorescence, higher = more signal;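 note: z-score combines 667nm fluorescence intensity with signal-to-noise per printed compound spot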
[7] = probe aLAP1 signal on lysate-treated microarray – cell lysate, small-molecule microarray, COS7 lysate, primary screen (AID 1124); settings: probe aLAP1, fluorescence, higher = more signal;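 note: lysate comes from COS7 cells expressing LAP1 and is applied at 0.3 µg/mL; score merges spot fluorescence near 667 nm with signal-to-noise over triplicate slides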
[8] = tested on: Sam68 (KHDRBS1); test: compounds binding KHDRBS1 protein – biochemical, small-molecule microarray, 635 nm fluorescence, primary screen (AID 1125); settings: higher = more signal;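 note: score merges 667 nm channel intensity with signal to noise over triplicate slides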
[9] = tested on: Chordin-like protein 2 (CHRDL2); test: compounds binding chordin-like 2 – biochemical, small-molecule microarray, 635 nm fluorescence, primary screen (AID 1126); settings: fluorescence 635 nm, higher = more signal;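 note: printed compound slides probed with Chrdl2 protein at 4 µg/mL for 1 h at 4 C; score merges 667 nm emission intensity with signal to noise over three replicate slides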
[10] = target: Concanavalin-A (Canavalia ensiformis) (UniProt P02866); test: compounds binding concanavalin A lectin – biochemical, small-molecule microarray, Alexa647 label, 635 nm, artefact control for SMM control protein annotation, primary screen (AID 1127); settings: ConA-A647 binding fluorescence, higher = more signal;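 note: z combines 667 nm emission intensity with signal-to-noise across three replicate slides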
Sequence of Concanavalin-A (Canavalia ensiformis) (P02866 whole entry, looked up): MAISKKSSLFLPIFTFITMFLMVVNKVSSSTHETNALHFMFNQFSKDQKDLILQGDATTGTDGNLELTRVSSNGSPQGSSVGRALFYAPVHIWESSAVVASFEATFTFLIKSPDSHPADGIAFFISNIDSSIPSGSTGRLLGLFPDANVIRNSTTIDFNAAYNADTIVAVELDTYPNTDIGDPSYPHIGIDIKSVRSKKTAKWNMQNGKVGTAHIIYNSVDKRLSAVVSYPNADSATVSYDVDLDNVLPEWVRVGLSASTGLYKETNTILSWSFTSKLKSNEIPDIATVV

[11] = compounds binding Alexa647 anti-His antibody – biochemical, small-molecule microarray, 635 nm fluorescence, artefact control for SMM control protein annotation, primary screen (AID 1128); settings: higher = more signal;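 note: score merges feature fluorescence with signal-to-noise for each printed compound spot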
[12] = tested on: Human papillomavirus type 1a E7 protein (residues 1-88); test: HPV1a E7 small-molecule binders, primary screen, biochemical, small-molecule microarray, residues 1-88, 635 nm (AID 1129); settings: small-molecule microarray binding, fluorescence 635 nm; higher = more signal
[13] = target: Focal adhesion kinase 1 (Homo sapiens) (UniProt Q05397); test: PTK2 protein binding on printed compound slides – biochemical, small-molecule microarray, 635/667 nm fluorescence, BSA, DTT, primary screen (AID 1130); settings: 635 nm fluorescence, higher = more signal;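 note: composite of spot emission at 667 nm and signal to noise over triplicate slides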
Sequence of Focal adhesion kinase 1 (Homo sapiens) (Q05397 whole entry, looked up): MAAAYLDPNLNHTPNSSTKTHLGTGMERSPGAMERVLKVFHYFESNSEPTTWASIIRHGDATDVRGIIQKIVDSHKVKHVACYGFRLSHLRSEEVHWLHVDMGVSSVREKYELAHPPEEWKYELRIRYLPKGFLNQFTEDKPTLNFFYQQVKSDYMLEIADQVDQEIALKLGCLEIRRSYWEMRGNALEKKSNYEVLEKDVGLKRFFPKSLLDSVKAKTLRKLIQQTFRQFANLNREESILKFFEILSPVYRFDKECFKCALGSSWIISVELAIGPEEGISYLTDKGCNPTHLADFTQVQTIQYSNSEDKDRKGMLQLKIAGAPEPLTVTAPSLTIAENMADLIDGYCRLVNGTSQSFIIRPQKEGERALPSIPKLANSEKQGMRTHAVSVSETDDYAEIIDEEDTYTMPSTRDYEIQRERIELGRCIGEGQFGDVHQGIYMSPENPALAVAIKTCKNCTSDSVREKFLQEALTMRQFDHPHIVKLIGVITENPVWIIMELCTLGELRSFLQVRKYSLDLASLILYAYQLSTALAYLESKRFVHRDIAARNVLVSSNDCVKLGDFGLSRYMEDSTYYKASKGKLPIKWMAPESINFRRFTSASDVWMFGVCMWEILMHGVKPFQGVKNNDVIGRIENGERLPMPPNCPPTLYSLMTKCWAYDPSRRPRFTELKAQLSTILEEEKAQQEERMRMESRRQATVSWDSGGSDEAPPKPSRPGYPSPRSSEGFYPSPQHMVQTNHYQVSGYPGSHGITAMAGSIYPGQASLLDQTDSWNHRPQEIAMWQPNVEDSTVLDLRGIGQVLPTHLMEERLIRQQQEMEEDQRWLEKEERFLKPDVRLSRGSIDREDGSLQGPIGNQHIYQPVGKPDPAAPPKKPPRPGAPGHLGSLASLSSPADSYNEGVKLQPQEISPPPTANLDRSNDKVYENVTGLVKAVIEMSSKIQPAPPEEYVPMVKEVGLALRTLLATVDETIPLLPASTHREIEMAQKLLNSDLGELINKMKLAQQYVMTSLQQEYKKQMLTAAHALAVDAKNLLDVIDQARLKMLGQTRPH

[14] = tested on: Fibrinogen (Alexa647-labelled); test: Alexa647-fibrinogen binding to printed small molecules – biochemical, small-molecule microarray, 635/667 nm fluorescence, artefact control for SMM control-protein annotation, profiling panel (AID 1131); settings: fibrinogen-A647 binding fluorescence, higher = more signal;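 note: z-score merges 667 nm fluorescence with per-spot signal-to-noise over triplicate slides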
[15] = target: Follistatin (Homo sapiens) (UniProt P19883); test: FST protein binding to printed compounds – biochemical, small-molecule microarray, 635/667 nm fluorescence, primary screen (AID 1132); settings: 635 nm fluorescence, higher = more signal
Sequence of Follistatin (Homo sapiens) (P19883 whole entry, looked up): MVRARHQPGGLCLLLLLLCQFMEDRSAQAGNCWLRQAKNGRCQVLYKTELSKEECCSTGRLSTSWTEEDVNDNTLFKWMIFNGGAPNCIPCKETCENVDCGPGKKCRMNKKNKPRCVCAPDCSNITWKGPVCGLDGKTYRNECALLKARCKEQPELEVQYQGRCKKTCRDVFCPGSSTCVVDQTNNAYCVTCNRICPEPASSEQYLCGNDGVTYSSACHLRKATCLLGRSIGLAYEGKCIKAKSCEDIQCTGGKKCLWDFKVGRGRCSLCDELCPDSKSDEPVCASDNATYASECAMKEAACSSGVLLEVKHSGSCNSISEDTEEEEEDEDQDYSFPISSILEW

[16] = target: Fibroblast growth factor 2 (Homo sapiens) (UniProt P09038); test: basic fibroblast growth factor binding to printed compounds – biochemical, small-molecule microarray, 635/667 nm fluorescence, primary screen (AID 1133); settings: FGF2, fluorescence 635/667, higher = more signal
Sequence of Fibroblast growth factor 2 (Homo sapiens) (P09038 whole entry, looked up): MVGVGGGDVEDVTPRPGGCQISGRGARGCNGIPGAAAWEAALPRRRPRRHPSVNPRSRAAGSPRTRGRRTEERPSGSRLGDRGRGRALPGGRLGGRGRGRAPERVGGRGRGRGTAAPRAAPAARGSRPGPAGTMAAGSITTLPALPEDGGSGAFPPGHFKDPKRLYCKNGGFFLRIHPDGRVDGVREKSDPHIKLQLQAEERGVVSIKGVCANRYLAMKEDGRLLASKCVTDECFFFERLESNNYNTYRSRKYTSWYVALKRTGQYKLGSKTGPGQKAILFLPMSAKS

[17] = JC-1 mitochondrial potential readout, lung cancer cells – cell-based, A549, JC-1 fluorescence, basal, 24 h, 100 nL, profiling panel (AID 1138); settings: higher = more signal;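 note: A549 lung adenocarcinoma cells under basal conditions with no added stimulus; test concentration not given here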
[18] = tested on: Lefty1; test: Lefty1 protein binding to printed compounds – biochemical, small-molecule microarray, 635/667 nm fluorescence, primary screen (AID 1139); settings: fluorescence 635/667, higher = more signal
[19] = tested on: wheat germ agglutinin (Triticum aestivum), Alexa647-labelled; test: Alexa647-WGA lectin binding to printed small molecules – biochemical, small-molecule microarray, 635/667 nm fluorescence, artefact control for SMM control-protein annotation, profiling panel (AID 1140); settings: WGA-A647 binding, 635 nm fluorescence, higher = more signal;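 note: score merges 667 nm feature emission with signal to noise over triplicate slides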
[20] = target: Luciferin 4-monooxygenase (Photinus pyralis) (UniProt P08659); test: inhibition of purified Photinus pyralis luciferase – biochemical, luminescence, purified enzyme, 2006 set, primary screen (AID 1141); settings: purified firefly luciferase, SteadyGlo luminescence, 30 min; higher = more signal, called active from +8 up or from −8 down;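 note: cell-free assay with purified firefly luciferase at 100 ng per well in PBS; test concentration not given here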
Sequence of Luciferin 4-monooxygenase (Photinus pyralis) (P08659 whole entry, looked up): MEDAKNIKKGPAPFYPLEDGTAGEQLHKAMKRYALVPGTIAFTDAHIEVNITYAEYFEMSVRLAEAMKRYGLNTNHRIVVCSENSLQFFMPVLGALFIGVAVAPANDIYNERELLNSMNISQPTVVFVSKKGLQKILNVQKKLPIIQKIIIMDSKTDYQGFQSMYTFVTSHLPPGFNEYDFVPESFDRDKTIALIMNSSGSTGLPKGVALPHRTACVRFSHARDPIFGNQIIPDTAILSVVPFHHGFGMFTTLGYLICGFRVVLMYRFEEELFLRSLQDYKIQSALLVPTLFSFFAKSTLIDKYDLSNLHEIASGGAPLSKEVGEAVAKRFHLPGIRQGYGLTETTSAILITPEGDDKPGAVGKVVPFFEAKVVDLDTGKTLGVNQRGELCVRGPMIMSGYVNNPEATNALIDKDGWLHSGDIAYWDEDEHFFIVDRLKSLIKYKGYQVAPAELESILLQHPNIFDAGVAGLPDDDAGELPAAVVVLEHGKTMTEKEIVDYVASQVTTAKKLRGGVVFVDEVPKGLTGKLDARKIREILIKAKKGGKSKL

Row | SMILES | composite z-score [1] | composite Z-score [2] | composite z-score [3] | composite z-score [4] | composite z-score [5] | composite z-score [6] | composite z-score [7] | composite z-score [8] | composite z-score [9] | composite z-score [10] | composite z-score [11] | composite z-score [12] | composite z-score [13] | composite z-score [14] | composite z-score [15] | composite z-score [16] | z-score [17] | composite z-score [18] | composite z-score [19] | z-score [20]
1 | C=C(CCCC)/C(=C/C[C@@H](OC(=O)c1ccncc1)c1ccc(OCCO)cc1)c1cnc2ccccc2c1 | 0.26 | -0.0966 (inactive) | 0.135 | -0.0859 | 0.948 | 0.814 | 2.07 | 1.03 | 1.44 | 1.15 | 0.921 | 0.775 | -0.438 | 0.577 | 1.44 | 1.62 | 0.985 | 1.64 | 1.35 | -2.3 (inactive)
2 | CCN(CC)c1ccc(N2CC=CC34O[C@@H]5C=CCOC(=O)[C@@H]5[C@H]3C(=O)N(C(C)CO)[C@@H]4C2=O)cc1 (stereo not given in full) | -1.28 | -0.237 (inactive) | -0.213 | -0.126 | 0.0808 | -0.67 | 0.0745 | -1.69 | -1.35 | -1.51 | -1.34 | -1.28 | -1.02 | -2.61 | -1.04 | -1.13 | 1.39 | -1.65 | -1.07 | -0.822 (inactive)
3 | COCCOC(=O)N1C(=O)[C@@]2(c3cc(C#CCCO)ccc31)[C@H](c1ccccc1OCCO)N1[C@H](c3ccccc3)[C@H](c3ccccc3)OC(=O)[C@H]1[C@@H]2C(=O)NC[C@H](O)c1ccccc1 | 0.25 | 0.0022 (inactive) | -0.0197 | -0.0753 | 0.204 | 2.15 | 0.35 | 1.31 | 0.524 | 0.859 | 2.02 | 0.907 | 1.07 | 0.756 | 1.5 | 1.7 | 0.891 | 1.61 | 1.01 | -1.74 (inactive)
4 | CC(C)[C@@H](C(=O)O)n1cc(-c2ccccn2)nn1 | 0.69 | 0.516 (inactive) | -0.146 | 0.0571 | 0.525 | 0.708 | 0.242 | 0.522 | -0.119 | 0.556 | 2.19 | 1.08 | 0.113 | 0.811 | -0.0164 | 0.712 | 1.88 | 0.0234 | 0.957 | -0.495 (inactive)
5 | COC(=O)C1=CC(c2ccc(CO)cc2)=CC(C2CC2)N(C)C=C1C(=O)OC (stereo not given) | 0.965 | 0.498 (inactive) | -0.0903 | -0.0617 | 0.874 | 1.73 | 0.969 | 0.862 | -0.73 | -0.0948 | 0.822 | -0.203 | 0.883 | 0.707 | -0.743 | -0.326 | 1.63 | -0.615 | 1.28 | -1.8 (inactive)
6 | O=C1c2ccccc2[C@](Cc2ccccc2I)(C(=O)O)[C@H](c2ccc(CO)cc2)N1Cc1ccccc1Cl | 0.953 | 1.61 (inactive) | -0.014 | -0.0633 | 0.608 | 2.24 | 1.07 | 1.3 | -0.912 | 0.944 | 1.99 | 1.19 | 1.04 | -0.113 | 0.0645 | -0.354 | 0.712 | 0.0911 | 0.507 | -1.28 (inactive)
7 | CO[C@H]1O[C@H](CO)[C@@H](OC(=O)CCc2ccccc2)[C@@H]2OC(=O)[C@H](Cc3ccccc3)C/C=C/C[C@@H](Cc3ccccc3)C(=O)O[C@@H]12 | -0.707 | 0.508 (inactive) | -0.19 | -0.0928 | 0.746 | 0.75 | -0.662 | 0.506 | -0.845 | -1.04 | -0.13 | -0.109 | 0.186 | -0.565 | -0.618 | -0.38 | 1.01 | -0.71 | -1.32 | -1.21 (inactive)
8 | COc1ccc([Si](C)(C)[C@H]2[C@H](CC(=O)N3Cc4ccccc4C[C@H]3CO)O[C@@]3(C(=O)N(Cc4cccc(N5C(=O)COc6ccccc65)c4)c4ccccc43)[C@@H]2C)cc1 | -0.534 | 0.373 (inactive) | 0.0297 | -0.102 | 0.635 | 1.97 | -0.245 | 1.02 | 1.38 | 1.16 | 1.57 | 0.671 | 0.81 | 0.585 | 1.17 | 1.6 | 0.388 | 1.44 | 0.862 | -0.961 (inactive)
9 | CC(C)C[C@@H]1NC(=O)[C@H]2C[C@@H](C(=O)NCCCC[N+](C)(C)C)[C@@H](c3cccc(OCCO)c3)N2C1=O | 0.252 | 0.331 (inactive) | 0.217 | -0.19 | 0.475 | 1.89 | 0.987 | 0.848 | 0.938 | 0.476 | 3.29 | -0.146 | -0.153 | -0.236 | 1.25 | 1.61 | 1.31 | 1.39 | -0.102 | -1.97 (inactive)
10 | O=C1c2ccccc2C(=O)c2cc([C@H]3Oc4ccccc4S(=O)(=O)N4CCC[C@@H]34)ccc21 | -0.791 | -0.228 (inactive) | -0.227 | -0.0933 | -0.157 | -0.319 | -0.235 | -1.02 | -0.504 | -2.59 | -1.02 | -0.551 | -0.953 | -0.91 | -1.07 | -0.533 | 1.18 | -0.534 | -1.26 | -1.04 (inactive)
